Usually Inhibition stands for the drop in the measured response relative to a control, in per cent.

SMILES strings stand for the structures.

This assay concerns HepG2. As to the kind of experiment: GSK_TCMDC: Percent inhibition of human HepG2 cell line. Test compounds present at 10uM. Format: functional.
As for `CC1=NN(c2ccc(C)c(C)c2)C(=O)C1=NNc1cccc(-c2cccc(NC(=O)OC(C)(C)C)c2)c1O`, the Inhibition is listed as 39%.

With `Cc1cc(CN2CCC(C(=O)Nc3ccc(-c4nc5ccccc5[nH]4)cc3)CC2)oc1C`, the Inhibition is reported as 0%.

`CCc1c[nH]c2c(N3CCCCS3(=O)=O)cc(C(=O)N[C@@H](Cc3ccccc3)[C@H](O)CNCc3cccc(OC)c3)cc12.O=CO` came in with an Inhibition of 0%.

With `Cc1nnsc1C(=O)Nc1ccc(-c2ccc(-c3nc4cccc(C)c4[nH]3)s2)cc1`, the Inhibition is reported as 63%.

Turning to `O=C(O)C(F)(F)F.O=S(=O)(/C=C/c1ccccc1)N(Cc1ccc(-c2ccc(CNCCOc3ccccc3)cc2)cc1)CC1CCCCN1` (configuration not stated), the Inhibition is 99%.

With `CC(=O)Nc1ccc(C(=O)Nc2cccc(-c3csc(-c4nc5ccccc5[nH]4)c3)c2)cn1`, the Inhibition came out at 6%.

Turning to `O=C(NC1CCN(Cc2ccc3c(c2)OCCO3)CC1)c1ccc(-c2cccc(C(F)(F)F)c2)s1.O=C(O)C(F)(F)F`, the Inhibition was found to be 99%.

Regarding `COc1ccc2nccc([C@@H](O)CN3CCC(NCc4cc5c(cc4F)SCC(=O)N5)CC3)c2n1`, the Inhibition is reported as 14%.

`N#Cc1ccc(-c2ccc(C(=O)NCCCCN3CCC(c4cn(CCCO)c5ccccc45)CC3)cc2)cc1` had an Inhibition of 31%.

Consider `OC(CNc1ccnc(Nc2ccccc2)n1)c1ccc(C(F)(F)F)cc1` (configuration not stated), for which the Inhibition came to 3%.

`N#Cc1ccc(N(CCNS(=O)(=O)c2cc(Br)c(Cl)s2)Cc2ccccc2C(F)(F)F)cc1C(F)(F)F`: the Inhibition was found to be 3%.

Compound `COc1ccc(Nc2nccc(-c3c(-c4cccc(NC(=O)c5c(F)cccc5F)c4)nn4ccccc34)n2)cc1Cl` showed an Inhibition of 61%.

For `Cl.O=C(Nc1ccc2nccc(N3CCN4CCC[C@H]4C3)c2c1)c1ccc(Cl)c(Cl)c1`, the Inhibition worked out at 18%.

The compound `Nc1nc(N)c2cc(N(Cc3ccccc3)Cc3ccccc3)ccc2n1` showed an Inhibition of 69%.

For `CC(C)Sc1ccc(Cl)cc1CON1C(=N)N=C(N)NC1(C)C.Cl`, the Inhibition came to 66%.

For `O=C(NCC1CCN(C/C=C/c2ccccc2)CC1)Nc1ccc(Oc2ccccc2)cc1`, the Inhibition came to 40%.

Turning to `COc1ccc(N2CCN(CCCCNC(=O)c3ccc(NC(=O)c4ccc(Cl)cc4)cc3)CC2)c(OC)c1.Cl`, the Inhibition was 25%.

The compound `CCc1ccc(C2CCN(CCCCNC(=O)c3ccc(-c4ccc(Cl)cc4)cc3)CC2)c(O)c1` showed an Inhibition of 48%.

In the case of `CC(Cc1ccc(OCCN2CCN(c3ccccc3)CC2)cc1)NCC(O)c1cccc(Cl)c1F.Cl` (configuration not stated), the Inhibition is 40%.

Turning to `CN(C)c1ccc(C=Cc2ccc3ccccc3n2)c(Cl)c1`, the Inhibition came out at 59%.

In turn, `COc1cc(OC)c(OC)cc1CN1CCC2(CC1)CN(Cc1ccc(Cl)c(Cl)c1)C(=O)O2` registered an Inhibition of 8%.

Take `Cc1cccc2nc(-c3ccc(-c4cccc(NC(=O)c5cncn5C)c4)s3)[nH]c12`: the Inhibition came out at 13%.

`COc1ccc(CCn2c(C3CCCCC3)nc3oc4ccccc4c(=O)c3c2=O)cc1` registered an Inhibition of 12%.

`CC(C)c1ccc(OCC(O)CN(CCN2CCOCC2)C(=O)Nc2ccc(Br)cc2)cc1.O=C(O)C(F)(F)F` (configuration not stated) gave an Inhibition of 6%.

Consider `COc1ccc(CNCc2ccccc2)cc1-c1ccc(OC)c(S(=O)(=O)NCCN2CCCC2)c1.O=C(O)C(F)(F)F`, for which the Inhibition stood at 14%.

Turning to `O=C(O)C(F)(F)F.O=c1[nH]ccc2nc(N[C@@H]3CCNC3)nc(Nc3cccc(S(=O)(=O)N4CCOCC4)c3)c12`, the Inhibition amounted to 0%.

Take `O=C(/C=C/c1ccc(Cl)c(Cl)c1)NCCCCCN1CCCN(C(=O)Nc2ccc(F)c(F)c2)CC1`: the Inhibition was found to be 26%.

In turn, `COc1ccc(CNCc2cccc(-c3ccc(-c4nc5cccc(C)c5[nH]4)cc3)c2)cc1.O=C(O)C(F)(F)F` displayed an Inhibition of 23%.

`CN(C)c1cccc(-c2cnc3ccc(NCc4cccc(Cl)c4)nn23)c1` showed an Inhibition of 11%.

On to `Cc1[nH]c(C)c(-c2ccc(Oc3ccc(F)cc3)cc2)c(=O)c1Cl`, for which the Inhibition is 14%.

`N#Cc1ccc(-c2cnc3ccc(NCCc4cccnc4)nn23)cc1`: the Inhibition was determined as 27%.

Regarding `CCCc1cc(Cc2cnc(N)nc2N)cc(CCC)c1OCCCCC(=O)OCC`, the Inhibition was 1%.

The compound `OC1CCC(Nc2ccc3ncc(-c4ccc5ccccc5c4)n3n2)CC1` (configuration not stated) came in with an Inhibition of 52%.

`CCN(CC)CCCSc1ccc(-c2ccc(SCCCN(CC)CC)cc2)cc1` yielded an Inhibition of 38%.

As to `CCn1c(-c2nonc2N)nc2c(-c3ccccc3)ncc(OCCCCNCCc3ncc[nH]3)c21.O=C(O)C(F)(F)F`, the Inhibition is reported as 34%.

`OC(CNC1CCCCC1)Cn1c2ccc(I)cc2c2cc(I)ccc21` (configuration not stated) returned an Inhibition of 10%.

`COc1ccc(Nc2ncc3c(-c4cccc(NC(=O)Cc5ccc(O)cc5)c4)c[nH]c3n2)cc1OC` had an Inhibition of 48%.

These data come from ChEMBL document CHEMBL1157539, “Thousands of chemical starting points for antimalarial lead identification” (Nature, 2010).
